About 300 (9.4%) of roughly 3,200 compounds showed activity. The list comes from a sample in which actives are over-represented; it also holds similar structures and randomly drawn compounds. A number with no mark means an inactive call.
Test system: A673/TR/shEF
Experiment: cell viability (LOESS-normalised, relative to median of negative controls) (log2 ratio); higher = more viable cells (less compound effect), active = hit call of the paper (over 3 MAD below the median)
Details: treatment time: 72 h
Procedure, shortened: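 A673/TR/shEF Ewing sarcoma cells were plated at 1,500 per well in 384-well plates and cultured with or without doxycycline, added 24 h before compounds, to induce EWS-FLI1 shRNA knockdown. Library compounds at two or more concentrations, alongside DMSO controls, were applied for three days. Cell viability was measured by CellTiter-Glo luminescence on an Envision reader. Readings were LOESS-corrected per plate, divided by the median of negative controls and log2-transformed, and hits were wells lying at least three median absolute deviations from the median of all screened wells.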

[1] = 0.25 µM, library screen: screen2, EWS-FLI1 expression: high (no doxycycline)
[2] = 0.25 µM, library screen: screen2, EWS-FLI1 expression: low (doxycycline-induced shRNA knockdown)
[3] = 2.5 µM, library screen: screen2, EWS-FLI1 expression: high (no doxycycline)
[4] = 2.5 µM, library screen: screen2, EWS-FLI1 expression: low (doxycycline-induced shRNA knockdown)
[5] = 0.25 µM, library screen: screen1, EWS-FLI1 expression: high (no doxycycline)
[6] = 0.25 µM, library screen: screen1, EWS-FLI1 expression: low (doxycycline-induced shRNA knockdown)
[7] = 2.5 µM, library screen: screen1, EWS-FLI1 expression: high (no doxycycline)
[8] = 2.5 µM, library screen: screen1, EWS-FLI1 expression: low (doxycycline-induced shRNA knockdown)
[9] = 0.025 µM, library screen: screen1, EWS-FLI1 expression: high (no doxycycline)
[10] = 0.025 µM, library screen: screen1, EWS-FLI1 expression: low (doxycycline-induced shRNA knockdown)
[11] = 25 µM, library screen: screen1, EWS-FLI1 expression: high (no doxycycline)
[12] = 25 µM, library screen: screen1, EWS-FLI1 expression: low (doxycycline-induced shRNA knockdown)

CCCCCCCCCCCCCCCC(=O)NCC(COP(=O)([O-])OCC[N+](C)(C)C)OCC (centres undefined)
cell viability (log2) [1]: 0.198
cell viability (log2) [2]: 0.0364
cell viability (log2) [3]: 0.0761
cell viability (log2) [4]: -0.0192

COc1ccc(C(=O)c2ccccc2)c(O)c1O
cell viability (log2) [5]: 0.123
cell viability (log2) [6]: 0.143
cell viability (log2) [7]: 0.244
cell viability (log2) [8]: 0.216

COc1ccc2c(c1)c(CC(=O)Nc1ccc(NC(C)=O)cc1)c(C)n2C(=O)c1ccc(Cl)cc1
cell viability (log2) [1]: -0.0274
cell viability (log2) [2]: 0.0874
cell viability (log2) [3]: 0.0757
cell viability (log2) [4]: 0.214

CCCN(CCC)CCc1cccc2c1CC(=O)N2
cell viability (log2) [1]: -0.0806 (active)
cell viability (log2) [2]: -0.203 (active)
cell viability (log2) [3]: -3.18 (active)
cell viability (log2) [4]: -2.79 (active)

CCN1C(=O)/C(=C/c2c(N3CCN(C)CC3)nc3ccccn3c2=O)SC1=S
cell viability (log2) [5]: 0.0782
cell viability (log2) [6]: 0.0798
cell viability (log2) [7]: 0.126
cell viability (log2) [8]: 0.0777

COc1ccc(-c2nn(-c3ccccc3)cc2C=O)cc1[N+](=O)[O-]
cell viability (log2) [5]: 0.000395
cell viability (log2) [6]: 0.0393
cell viability (log2) [7]: 0.0878
cell viability (log2) [8]: 0.0816

Cc1cc2ncc(-c3ccccc3)nc2cc1C
cell viability (log2) [9]: 0.21
cell viability (log2) [10]: 0.0761
cell viability (log2) [5]: 0.265
cell viability (log2) [6]: 0.0996
cell viability (log2) [7]: -0.0894 (active)
cell viability (log2) [8]: 0.141
cell viability (log2) [11]: -0.147 (active)
cell viability (log2) [12]: 0.0902

COc1ccccc1N(C(N)=O)c1nc(-c2cccnc2)nc2ccccc12
cell viability (log2) [1]: 0.155
cell viability (log2) [2]: 0.0439
cell viability (log2) [3]: 0.275
cell viability (log2) [4]: 0.0633

C=C(c1ccccc1)c1cc(O)c(OC)cc1O
cell viability (log2) [5]: -0.0139
cell viability (log2) [6]: -0.00424
cell viability (log2) [7]: 0.0356
cell viability (log2) [8]: 0.0603

COc1cc2ncc(-c3ccccc3)nc2cc1OC
cell viability (log2) [9]: 0.165
cell viability (log2) [10]: -0.00441
cell viability (log2) [5]: 0.202
cell viability (log2) [6]: 0.0199
cell viability (log2) [1]: 0.139
cell viability (log2) [2]: 0.0671
cell viability (log2) [7]: -0.0715
cell viability (log2) [8]: 0.188
cell viability (log2) [3]: 0.212
cell viability (log2) [4]: 0.201
cell viability (log2) [11]: -0.157 (active)
cell viability (log2) [12]: 0.175

O=C(Nc1ccccn1)c1cc(-c2ccccc2)nc2ccccc12
cell viability (log2) [5]: 0.083
cell viability (log2) [6]: -0.00975
cell viability (log2) [7]: 0.0888
cell viability (log2) [8]: -0.0311

CC1=C(C(=O)OCC2CCCO2)C(c2coc3ccccc3c2=O)C2=C(CCCC2=O)N1 (centres undefined)
cell viability (log2) [5]: 0.0728
cell viability (log2) [6]: 0.022
cell viability (log2) [7]: 0.00147
cell viability (log2) [8]: 0.0061

COc1ccc2c(c1)OC1CC1(c1ccccc1OC)C2=O (centres undefined)
cell viability (log2) [5]: 0.0685
cell viability (log2) [6]: 0.0535
cell viability (log2) [7]: 0.0294
cell viability (log2) [8]: 0.0412
